For assay [1], the target named is Luciferin 4-monooxygenase (Photinus pyralis) (UniProt P08659). Briefly: qHTS assay to identify small molecule inhibitors of firefly luciferase (AID 1224835). Note: nearly all actives have a fitted effect of over 25% in size. Note: potency is the fitted concentration of half-maximal effect. In outline:
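Inhibition of purified Photinus luciferase is measured by luminescence. Substrate levels (D-luciferin, ATP) sit at their KM values. Each compound is tested in a concentration series.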
A general note: qHTS replaces the single test concentration by a dilution series.

Assay [2] is described as follows: qHTS assay to identify small molecule agonists of the constitutive androstane receptor (CAR) signaling pathway - cell viability counter screen (AID 1224836). Note: series mostly up to about 92 µM; nearly all actives have a fitted effect of over 45% in size. The method, boiled down:
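Compound titrations (15 concentrations) went onto HepG2-CYP2B6-hCAR cells 4 h after seeding, alongside PK11195 at a final 0.75 uM; a 23 h, 37 C/5% CO2 incubation preceded CellTiter-Fluor viability measurement.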

Assay [3] can be described thus: qHTS assay to identify small molecule antagonists of the constitutive androstane receptor (CAR) signaling pathway - cell viability counter screen (AID 1224837). Note: series mostly up to about 92 µM; nearly all actives have a fitted effect of over 45% in size. The method, boiled down:
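HepG2-CYP2B6-hCAR cells, 2500/well, 4 hr pre-incubation; compound titration, 15 conc.; CITCO 50 nM final; 23 hr, 37 C/5% CO2; CellTiter-Fluor, fluorescence intensity.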

In assay [4] the target is Nuclear receptor subfamily 1 group I member 3 (Homo sapiens) (UniProt Q14994). Briefly: qHTS assay to identify small molecule antagonists of the constitutive androstane receptor (CAR) signaling pathway (AID 1224838).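 Note: HepG2 cells stably expressing hCAR with CYP2B6 luciferase reporter stimulated by CITCO; nearly all actives have a fitted effect of over 40% in size.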 In outline:
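HepG2-CYP2B6-hCAR cells; 4 h pre-incubation; cpd (15 conc) + CITCO 50 nM final; 24 h, 37 C/5% CO2; ONE-Glo, luminescence.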

Assay [5] is described as follows: qHTS assay to identify small molecule antagonists of the estrogen related receptor signaling pathway with the pleiotropic PPARgamma coactivator (PGC) from Tox21 10K library - cell viability counter screen (AID 1224840; active = well fitted cell-killing curve with a large enough effect in the repeat runs, not every such curve was filed as active; note: nearly all actives have a fitted effect of over 40% in size). The method, boiled down: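 PGC/ERR cells, 2,000/well; 6 h pre-incubation 37 C/5% CO2; cpd in DMSO via pin tool; 17.5 h 37 C; CellTiter-Fluor, 30 min; fluorescence.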

Assay [6] in a line: qHTS assay to identify small molecule antagonists of the estrogen related receptor signaling pathway with the pleiotropic PPARgamma coactivator (PGC) from Tox21 10K library (AID 1224841; call rule not given here; note: actives are mostly falling curves and most rising ones were filed inactive; nearly all actives have a fitted effect of over 50% in size; note: potency is the fitted concentration of half-maximal effect). In outline:
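PGC/ERR cell line, 2,000 cells/well; 6 h pre-incubation 37 C/5% CO2; compounds (DMSO) pinned in; 18 h, 37 C; One-Glo, 30 min RT; luminescence.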

Assay [7] is described as follows: qHTS assay to identify small molecule agonists of the estrogen related receptor signaling pathway with the pleiotropic PPARgamma coactivator (PGC) from Tox21 10K library (AID 1224842). Note: nearly all actives have a fitted effect of over 15% in size. The method, boiled down:
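Luminescence from One-Glo (30 min, room temperature) measured after PGC/ERR cells had 18 h at 37 C with pinned compound (23 nL in DMSO). Cells had been seeded at 2,000 per well and pre-incubated 6 h.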

Assay [8] deals with Nuclear receptor subfamily 1 group I member 3 (Homo sapiens) (UniProt Q14994). Briefly: qHTS assay to identify small molecule agonists of the constitutive androstane receptor (CAR) signaling pathway (AID 1224839).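 Note: HepG2 cells stably carrying human CAR and a CYP2B6 luciferase reporter; series mostly up to about 92 µM; nearly all actives have a fitted effect of over 15% in size.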 In outline:
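In this screen, CAR-driven CYP2B6 promoter activity is measured by luminescence in HepG2-CYP2B6-hCAR cells after 24 h with test compounds and 0.75 uM PK11195 (final concentration).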

“And” between values parts separate entries of the source, which are not always exact repeats. Equal entries are not always repeated. Results filed as inconclusive are left out. Some structures have more than one record in an assay (separate samples or runs), and their calls can disagree. The source made the active and inactive calls. Unless noted, calls come from the whole dose curve; as a rule, active = well fitted curve in the direction sought with a large enough effect in the repeat runs; inconclusive = weak or mixed curves; inactive = no such curve, though single readings can be large; an effect the other way counts as inactive or inconclusive.

Chain of Nuclear receptor subfamily 1 group I member 3 (Homo sapiens) (Q14994 whole entry, looked up): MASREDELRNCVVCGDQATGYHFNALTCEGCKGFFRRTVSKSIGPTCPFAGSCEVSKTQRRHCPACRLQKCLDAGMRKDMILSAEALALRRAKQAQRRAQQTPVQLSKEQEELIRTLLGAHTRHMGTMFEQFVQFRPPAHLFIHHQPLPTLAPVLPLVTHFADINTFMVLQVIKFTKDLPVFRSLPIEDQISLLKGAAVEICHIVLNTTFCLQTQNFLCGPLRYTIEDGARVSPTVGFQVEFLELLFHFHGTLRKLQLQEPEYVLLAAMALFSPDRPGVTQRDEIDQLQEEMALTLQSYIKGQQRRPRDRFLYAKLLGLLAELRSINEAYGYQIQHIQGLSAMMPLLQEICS
Chain of Luciferin 4-monooxygenase (Photinus pyralis) (P08659 whole entry, looked up): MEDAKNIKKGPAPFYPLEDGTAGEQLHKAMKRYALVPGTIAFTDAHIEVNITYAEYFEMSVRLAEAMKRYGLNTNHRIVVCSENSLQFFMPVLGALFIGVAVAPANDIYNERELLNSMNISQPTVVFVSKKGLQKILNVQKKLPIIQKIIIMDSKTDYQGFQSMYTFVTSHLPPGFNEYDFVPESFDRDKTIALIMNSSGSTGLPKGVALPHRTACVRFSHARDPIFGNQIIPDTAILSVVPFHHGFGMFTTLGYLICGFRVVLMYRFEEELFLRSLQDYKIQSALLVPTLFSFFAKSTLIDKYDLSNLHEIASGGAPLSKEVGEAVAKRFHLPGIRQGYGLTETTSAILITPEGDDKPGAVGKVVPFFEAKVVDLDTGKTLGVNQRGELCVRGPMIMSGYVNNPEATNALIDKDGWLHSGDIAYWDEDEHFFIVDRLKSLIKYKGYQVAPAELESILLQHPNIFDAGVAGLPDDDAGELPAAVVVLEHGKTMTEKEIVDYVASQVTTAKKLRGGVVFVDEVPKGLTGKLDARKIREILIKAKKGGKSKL

In the case of `CN1C(=O)CC[C@H]1c1cccnc1`, the Potency result in assay [1], in assay [2], in assay [3] and in assay [5] was “inactive” throughout. The outcome in assay [4] was inactive.
Regarding `Cc1ccc2ncccc2c1`, the Potency entry in assay [1], in assay [2], in assay [3], in assay [5] and in assay [6] was “inactive” in each case. Besides, the call in assay [7] was inactive.
Regarding `CN/C(=C\[N+](=O)[O-])NCCSCc1csc(CN(C)C)n1`, the Potency entry in assay [2], in assay [3] and in assay [5] was “inactive” in each case.
For the molecule `O=C1CCCC1`, the Potency entry in assay [2], in assay [3], in assay [5] and in assay [6] was “inactive” each time. Besides, in assay [7], the result was inactive.
As for `Cc1ccc([N+](=O)[O-])cc1S(=O)(=O)O`, the Potency entry in assay [1], in assay [2], in assay [3], in assay [5] and in assay [6] was “inactive” each time. In assay [7], the molecule was classed as inactive.
Take `OCc1cccc(Oc2ccccc2)c1`: the Potency entry in assay [2], in assay [3], in assay [8] and in assay [5] was “inactive” each time.
As for `CCOCCOCCOCCO`, the Potency entry in assay [2], in assay [3] and in assay [5] was “inactive” each time.
As for `C=CC(=O)OCCC(=O)O`, the Potency entry in assay [2], in assay [3], in assay [8], in assay [5] and in assay [6] was “inactive” in each case.
With `CCNC(=S)NCC`, the Potency entry in assay [1], in assay [2], in assay [3] and in assay [5] was “inactive” in each case. Also, in assay [4], the result was inactive.
Take `O=C(O)c1cc2ccccc2cc1O`: the Potency in assay [1] was 35.3 µM (active) and 31.7 µM (active). Besides, the Potency entry in assay [2], in assay [3], in assay [5] and in assay [6] was “inactive” throughout. The outcome in assay [4] and in assay [7] was inactive.
With `CCNc1cccc(C)c1`, the Potency result in assay [1], in assay [2], in assay [3], in assay [5] and in assay [6] was “inactive” in each case. In assay [7], the result was inactive.
Turning to `Clc1ccccn1`, the Potency result in assay [1], in assay [2], in assay [3] and in assay [5] was “inactive” throughout.
In the case of `N[C@H](Cc1c[nH]c2ccccc12)C(=O)O`, the Potency result in assay [1], in assay [2], in assay [3] and in assay [5] was “inactive” each time.
Take `CC(C)CC(=O)CC(C)CC(C)C` (configuration not stated): the Potency result in assay [1], in assay [2], in assay [3], in assay [5] and in assay [6] was “inactive” each time. For the same molecule, the molecule was called inactive in assay [4] and in assay [7].
With `NCCCCCCN`, the Potency result in assay [1], in assay [2], in assay [3], in assay [5] and in assay [6] was “inactive” each time. The molecule was called inactive in assay [7].
`CCO[Si](CCC#N)(OCC)OCC`: the Potency result in assay [1], in assay [2], in assay [3] and in assay [5] was “inactive” throughout.
Consider `COC(=O)c1cccnc1`, for which the Potency result in assay [2], in assay [3], in assay [8], in assay [5] and in assay [6] was “inactive” each time. Further, the outcome in assay [4] and in assay [7] was inactive.
As to `C=C(C)[C@H]1CC=C(C)C(=O)C1`, the Potency result in assay [1], in assay [2], in assay [3] and in assay [5] was “inactive” throughout.
Turning to `Nc1ccc(Cl)c(N)c1`, the Potency result in assay [2], in assay [3] and in assay [5] was “inactive” each time.
With `CC(=O)OCc1ccccc1`, the Potency result in assay [2], in assay [3] and in assay [5] was “inactive” in each case.
`CC(=O)OCCOC(C)=O`: the Potency result in assay [2], in assay [3], in assay [8] and in assay [5] was “inactive” in each case. The outcome in assay [4] was inactive.
As for `CC(=O)CC(C)(C)O`, the Potency result in assay [1], in assay [2], in assay [3], in assay [5] and in assay [6] was “inactive” in each case. The molecule was classed as inactive in assay [7].
On to `CCOC(=O)n1ccn(C)c1=S`, for which the Potency result in assay [2], in assay [3] and in assay [5] was “inactive” throughout.
In the case of `C=CC(C)CCCC(C)(C)O` (configuration not stated), the Potency result in assay [1], in assay [2], in assay [3] and in assay [5] was “inactive” throughout. Besides, in assay [4], the outcome was inactive.
Regarding `CC(CCl)OP(=O)(OC(C)CCl)OC(C)CCl` (configuration not stated), the Potency entry in assay [1], in assay [2], in assay [3] and in assay [5] was “inactive” throughout. The Potency in assay [6] is 38.6 µM (active) and inactive. Also, the molecule was classed as inactive in assay [7].
Take `CCCCCCCCCCO`: the Potency result in assay [1], in assay [2], in assay [3] and in assay [5] was “inactive” in each case.
Turning to `Nc1nc(N)nc(-c2ccccc2)n1`, the Potency entry in assay [2], in assay [3], in assay [8] and in assay [5] was “inactive” each time. Also, the molecule was classed as inactive in assay [4].
Turning to `CCOC(=O)c1ccc(N)cc1`, the Potency result in assay [2], in assay [3], in assay [8] and in assay [5] was “inactive” each time. Besides, the result in assay [4] was inactive.
On to `CC(=O)Oc1ccc(C)cc1`, for which the Potency entry in assay [1], in assay [2], in assay [3] and in assay [5] was “inactive” throughout.
With `COc1cc(OC)c(C(=O)CCCN2CCCC2)c(OC)c1`, the Potency entry in assay [1], in assay [2], in assay [3], in assay [8] and in assay [5] was “inactive” each time.
Take `C=C(C)CNCC`: the Potency entry in assay [1], in assay [2], in assay [3], in assay [5] and in assay [6] was “inactive” each time. Also, the molecule was called inactive in assay [4] and in assay [7].
As for `COc1ccc([N+](=O)[O-])cc1N`, the Potency result in assay [1], in assay [2], in assay [3], in assay [8] and in assay [5] was “inactive” in each case.

For the origin of these results see PubChem BioAssay (Tox21).
